Data: PubChem BioAssay AID588511 (Johns Hopkins Ion Channel Center, 2011)
In all, about 310,000 compounds went through this assay and about 3,600 (1.2%) were called active.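 How the source made its calls: active means ratio plate-corrected score three or more library SD toward inhibition, starting fluorescence score within five deviations; inactive means the rest.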 The full list was thinned out, with actives kept by preference.

The compounds below were run against Anoctamin-1 (Mus musculus) (UniProt Q8BHY3) (assay: TMEM16A chloride channel inhibitors, primary screen, cell-based, HTS (AID 588511;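 on normalized B-score (activity score, 25-100; higher = stronger inhibition): score derived from kinetic fluorescence span divided by baseline fluorescence per well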)). Conditions: HEK293 TMEM16A/YFP iodide influx fluorescence, ionomycin; at 10 µM.
Sequence of Anoctamin-1 (Mus musculus) (Q8BHY3 whole entry, looked up): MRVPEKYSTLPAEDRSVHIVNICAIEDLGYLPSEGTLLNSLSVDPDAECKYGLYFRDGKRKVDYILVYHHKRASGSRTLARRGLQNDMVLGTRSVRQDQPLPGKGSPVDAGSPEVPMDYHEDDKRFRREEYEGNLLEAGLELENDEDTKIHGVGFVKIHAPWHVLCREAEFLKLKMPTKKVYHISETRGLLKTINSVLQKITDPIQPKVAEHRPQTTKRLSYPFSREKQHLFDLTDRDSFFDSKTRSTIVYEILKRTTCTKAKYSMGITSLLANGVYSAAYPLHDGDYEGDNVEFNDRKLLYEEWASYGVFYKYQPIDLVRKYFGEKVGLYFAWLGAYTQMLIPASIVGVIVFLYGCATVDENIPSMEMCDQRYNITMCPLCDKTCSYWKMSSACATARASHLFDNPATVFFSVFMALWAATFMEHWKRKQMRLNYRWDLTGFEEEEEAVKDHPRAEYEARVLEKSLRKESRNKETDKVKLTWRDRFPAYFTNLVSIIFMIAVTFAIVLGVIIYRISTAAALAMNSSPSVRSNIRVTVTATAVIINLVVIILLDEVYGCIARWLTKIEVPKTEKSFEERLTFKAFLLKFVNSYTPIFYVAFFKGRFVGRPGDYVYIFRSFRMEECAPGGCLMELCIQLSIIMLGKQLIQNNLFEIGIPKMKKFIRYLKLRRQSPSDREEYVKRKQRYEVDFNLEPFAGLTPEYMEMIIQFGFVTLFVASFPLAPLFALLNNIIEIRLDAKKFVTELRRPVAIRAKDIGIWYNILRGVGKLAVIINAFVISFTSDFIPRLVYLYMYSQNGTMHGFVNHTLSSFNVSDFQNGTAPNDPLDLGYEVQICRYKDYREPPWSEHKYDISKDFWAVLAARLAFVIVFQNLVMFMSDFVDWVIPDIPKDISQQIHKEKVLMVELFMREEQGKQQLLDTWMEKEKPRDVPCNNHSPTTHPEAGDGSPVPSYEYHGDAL
With `O=c1c(-c2ccc3c(c2)OCCO3)c(C(F)(F)F)oc2cc(O)cc(O)c12` the normalized B-score (activity score, 25-100; higher = stronger inhibition) was “inactive”.
With `Clc1ccccc1SCc1nc2ccccc2[nH]1` the normalized B-score (activity score, 25-100; higher = stronger inhibition) was “inactive”.
For `CC(Cc1cccs1)NC(=O)c1cccc(Cl)c1` (stereo not given), the normalized B-score (activity score, 25-100; higher = stronger inhibition) was “inactive”.
With `CC1Cc2ccccc2N1C(=O)CSc1nnc(C2CC2)n1C` (stereo not given) the normalized B-score (activity score, 25-100; higher = stronger inhibition) was “inactive”.
`COc1ccc(Cl)cc1NC(=O)CCS(=O)(=O)c1cc2c(cc1C)NC(=O)CO2` was tested, and the normalized B-score (activity score, 25-100; higher = stronger inhibition) was 100 (active).
For `CC(C)Nc1nc(N(c2ccccc2)c2ccccc2)nc(-n2ccnc2)n1`, the normalized B-score (activity score, 25-100; higher = stronger inhibition) was “inactive”.
`O=C(NCCc1c[nH]c2ccc(Cl)cc12)c1ccc([N+](=O)[O-])cc1` was tested, and the normalized B-score (activity score, 25-100; higher = stronger inhibition) was “inactive”.
`Cc1cc(C)c(NC(=O)CN2CCCCCC2)c(C)c1` was tested, and the normalized B-score (activity score, 25-100; higher = stronger inhibition) was “inactive”.
With `Cc1ccc2nsnc2c1NC(=O)c1ccccc1[N+](=O)[O-]` the normalized B-score (activity score, 25-100; higher = stronger inhibition) was “inactive”.
`Cc1ccc(Cc2nnc(SCC(=O)Nc3ccc(C)cc3C)[nH]c2=O)cc1` was tested, and the normalized B-score (activity score, 25-100; higher = stronger inhibition) was “inactive”.
For `CC1CCN(C(=O)c2cccc(S(=O)(=O)N3CCCc4ccccc43)c2)CC1`, the normalized B-score (activity score, 25-100; higher = stronger inhibition) was “inactive”.
With `Cc1ccc(-c2nnc(CN3CCN(C)CC3)o2)cc1` the normalized B-score (activity score, 25-100; higher = stronger inhibition) was “inactive”.
With `CC(c1ccccn1)N(CCN(C)C)C(=S)Nc1ccccc1F` (stereo not given) the normalized B-score (activity score, 25-100; higher = stronger inhibition) was “inactive”.
`Cc1c(C(=O)OCC(=O)N2CCCC2=O)oc2ccccc12` was tested, and the normalized B-score (activity score, 25-100; higher = stronger inhibition) was “inactive”.
`CC12CCC(C(=O)N(c3cccc(Cl)c3)C1=O)C2(C)C` (stereo not given) was tested, and the normalized B-score (activity score, 25-100; higher = stronger inhibition) was “inactive”.
In the case of `Cc1ccc(O)c(/C=N/NC(=O)COc2ccc3c(C)cc(=O)oc3c2)c1`, the normalized B-score (activity score, 25-100; higher = stronger inhibition) is reported as “inactive”.
In the case of `Cc1cc(C)cc(OCC(=O)Nc2nc3ccc([N+](=O)[O-])cc3s2)c1`, the normalized B-score (activity score, 25-100; higher = stronger inhibition) is reported as 100 (active).
`CSc1nc2nc3c(c(=O)n2[nH]1)CCC3` was tested, and the normalized B-score (activity score, 25-100; higher = stronger inhibition) was “inactive”.
For `Nc1nc(-c2ccccc2)cc(-c2ccccc2)n1`, the normalized B-score (activity score, 25-100; higher = stronger inhibition) was “inactive”.
For `CC(C)(C)C(=O)/C(C#N)=C/c1ccc(O)cc1`, the normalized B-score (activity score, 25-100; higher = stronger inhibition) was 25 (active).
`Cc1c(C)c2c(OCC(=O)NCCCO)cc3c(c2oc1=O)CCC(C)(C)O3` was tested, and the normalized B-score (activity score, 25-100; higher = stronger inhibition) was “inactive”.
`CC(=N\NC(=O)c1cc(Br)ccc1O)/C(=N/O)C(=O)Nc1ccccc1` was tested, and the normalized B-score (activity score, 25-100; higher = stronger inhibition) was 25 (active).
In the case of `CO/N=C/CC(=O)c1ccc(OC)cc1`, the normalized B-score (activity score, 25-100; higher = stronger inhibition) is reported as “inactive”.
With `CCc1cc2c(N3CCN(c4nnc(CC)s4)CC3)ncnc2s1` the normalized B-score (activity score, 25-100; higher = stronger inhibition) was 100 (active).
With `Cc1ccc(C)c(N2CCN(C(=O)CCCCn3c(=O)[nH]c4ccccc4c3=O)CC2)c1` the normalized B-score (activity score, 25-100; higher = stronger inhibition) was 25 (active).
`O=C(Nc1nc2ccc([N+](=O)[O-])cc2s1)c1ccc(S(=O)(=O)N2CCCc3ccccc32)cc1` was tested, and the normalized B-score (activity score, 25-100; higher = stronger inhibition) was 100 (active).
In the case of `COc1ccc(CNc2nnnn2C)cc1`, the normalized B-score (activity score, 25-100; higher = stronger inhibition) is reported as 25 (active).
In the case of `CCCOc1ccc(-c2nc(N)n[nH]2)cc1`, the normalized B-score (activity score, 25-100; higher = stronger inhibition) is reported as “inactive”.
`CC(=O)N1CCCc2cc(S(=O)(=O)N3CCCC(C(=O)NCc4ccc(Cl)cc4)C3)ccc21` (stereo not given) was tested, and the normalized B-score (activity score, 25-100; higher = stronger inhibition) was “inactive”.
With `CCCCn1c(SCC(=O)N2CCC(C(=O)OCC)CC2)nc2cc(S(N)(=O)=O)ccc21` the normalized B-score (activity score, 25-100; higher = stronger inhibition) was “inactive”.
With `CCOc1ccc2nc(NC(=O)c3cc([N+](=O)[O-])ccc3N3CCOCC3)sc2c1` the normalized B-score (activity score, 25-100; higher = stronger inhibition) was “inactive”.
In the case of `O=C(CNCCC1=CCCCC1)Nc1ccccc1N1CCCCCC1`, the normalized B-score (activity score, 25-100; higher = stronger inhibition) is reported as 25 (active).
For `O=C(CC1SCCNC1=O)Nc1ccc(Cl)c(Cl)c1` (stereo not given), the normalized B-score (activity score, 25-100; higher = stronger inhibition) was “inactive”.
With `Cc1cc(C)c(-c2c(O)c3ccccc3n(C)c2=O)c(C)c1` the normalized B-score (activity score, 25-100; higher = stronger inhibition) was “inactive”.
With `CCC(C(=O)NCc1cccnc1)n1nc(C)c2sc3ccccc3c2c1=O` (stereo not given) the normalized B-score (activity score, 25-100; higher = stronger inhibition) was “inactive”.
`COc1ccc(NC(=O)c2cnc(NS(=O)(=O)c3ccccc3)nc2)cc1` was tested, and the normalized B-score (activity score, 25-100; higher = stronger inhibition) was “inactive”.
With `O=C(CCNC(=O)c1ccc(Br)cc1)NCCCc1ccccc1` the normalized B-score (activity score, 25-100; higher = stronger inhibition) was “inactive”.
For `C=CCC1(CC=C)CCCN1C(=O)c1cc(COc2ccc(-n3cncn3)cc2)on1`, the normalized B-score (activity score, 25-100; higher = stronger inhibition) was 100 (active).
With `CC(C)Cn1cnc2c1c(=O)n(CC(=O)NN)c(=O)n2Cc1ccccc1` the normalized B-score (activity score, 25-100; higher = stronger inhibition) was “inactive”.
For `O=C1CC(C(F)(F)C(F)(F)C(F)(F)C(F)(F)F)=Nc2ccccc2N1`, the normalized B-score (activity score, 25-100; higher = stronger inhibition) was “inactive”.
In the case of `COCCCNC(=O)C1CCN(c2ccc(N3CCOCC3)nn2)CC1`, the normalized B-score (activity score, 25-100; higher = stronger inhibition) is reported as “inactive”.
`Cc1ccc2c(c1)N(S(=O)(=O)c1cc(-c3cc(C)no3)ccc1C)CCO2` was tested, and the normalized B-score (activity score, 25-100; higher = stronger inhibition) was 25 (active).
`N#CC1=C(SCc2ccccc2)NC(=O)C(C#N)C12CCCC2` (stereo not given) was tested, and the normalized B-score (activity score, 25-100; higher = stronger inhibition) was 25 (active).
In the case of `Cc1ccc(CNS(=O)(=O)CCNC(=O)c2ccccc2)cc1`, the normalized B-score (activity score, 25-100; higher = stronger inhibition) is reported as “inactive”.
With `COc1cc(Cl)c(C)cc1NC(=O)CN1CCCCCC1` the normalized B-score (activity score, 25-100; higher = stronger inhibition) was “inactive”.
For `COc1ccc(-c2c(-c3ccc(OC)cc3O)nc(C)nc2C(F)(F)F)cc1`, the normalized B-score (activity score, 25-100; higher = stronger inhibition) was “inactive”.
For `CCC(C)c1ccccc1NC(=O)CN(C)CC(=O)Nc1ccccc1SC` (stereo not given), the normalized B-score (activity score, 25-100; higher = stronger inhibition) was “inactive”.
In the case of `CC(C)C[C@@H](COc1ccccc1)N1CCN(CC(C)C)CCC1=O`, the normalized B-score (activity score, 25-100; higher = stronger inhibition) is reported as “inactive”.
With `COc1ccc(CCNc2cc(C)nc3c(-c4ccc(Cl)cc4)c(C)nn23)cc1OC` the normalized B-score (activity score, 25-100; higher = stronger inhibition) was “inactive”.
In the case of `CS(=O)(=O)c1sc(C(=O)NC(=S)Nc2ccc(OC(F)(F)F)cc2)c2c1C=CCC2`, the normalized B-score (activity score, 25-100; higher = stronger inhibition) is reported as “inactive”.
`COc1ccc(C(=O)COC(=O)CNC(=O)c2cccs2)cc1Br` was tested, and the normalized B-score (activity score, 25-100; higher = stronger inhibition) was “inactive”.
In the case of `Cc1nc(CNS(=O)(=O)c2ccc(Oc3ccccc3)cc2)cs1`, the normalized B-score (activity score, 25-100; higher = stronger inhibition) is reported as 100 (active).
`Cc1c(C(=O)NC(=S)NCc2cccnc2)oc2ccccc12` was tested, and the normalized B-score (activity score, 25-100; higher = stronger inhibition) was “inactive”.
In the case of `COc1ccc(-c2nnc(NC(=O)CS(=O)(=O)c3ccc(Cl)cc3)o2)c(OC)c1`, the normalized B-score (activity score, 25-100; higher = stronger inhibition) is reported as “inactive”.
With `CCCOc1ccc(Cc2c(O)nc(SC)[nH]c2=O)cc1C` the normalized B-score (activity score, 25-100; higher = stronger inhibition) was “inactive”.
